Experimental data from PubChem BioAssay (NCI).
About 83,000 compounds went through this panel and 20% of them were active in at least one assay; those are over-represented in the sample as a whole.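 Each cell line was grown in a 96-well plate and treated with one concentration of compound for 48 hours. Values below 10 were considered active.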 A number with no mark means an inactive call. The source made the active and inactive calls.

Test system: RPMI-8226 leukemia
Assay: NCI-60 one-dose screen, 48 h (100 = growth as untreated, 0 = no growth, -100 = all killed)
Details: 10 µM

Row | Compound | growth
1 | N#Cc1c(-c2ccc(Cl)cc2)cc(-c2ccccc2)nc1OCc1ccccc1 | 60.3%
2 | COc1cccc(/C=N/NC(=O)c2ccc3nc(-c4ccc(Cl)cc4)[nH]c3c2)c1O | -50.5% (active)
3 | COc1ccc(/C(CSc2nnc(-c3c[nH]c4ccccc34)n2-c2ccccc2)=N/O)cc1 | 9.81% (active)

Test system: OVCAR-8 ovarian
Assay: as above
Details: 10 µM

Row | Compound | growth
4 | O=S(=O)(Nc1ncccn1)c1ccc(-n2c(-c3ccccc3)nc(-c3ccccc3)c2-c2ccccc2)cc1 | 97.4%
5 | COc1ccc(-c2cc(-c3cc(C(=O)c4ccccc4)n4ccc(C)cc34)nc(N)c2C#N)cc1 | 20.2%
6 | N#Cc1ccc(NC(=O)CSc2ccc(-c3ccc(Br)cc3)nn2)cc1 | 76.3%
7 | CCCn1c(O)c(N=Nc2nc(-c3cc4ccccc4oc3=O)cs2)c2cc(Br)ccc21 | 105%
8 | COc1cc2oc(-c3cccc(C(=O)Nc4ccc(Cl)cc4)c3)cc(=O)c2c(OCCNC(=O)CNC(=O)OC(C)(C)C)c1OC | 48%
9 | CCCCOc1ccc(Nc2nc3ccccc3nc2Nc2ccc(OCCCC)cc2)cc1 | 92.3%
10 | COc1cc(NC(=O)CSc2nnc(-c3ccc4nc(-c5ccc(Cl)cc5)[nH]c4c3)o2)cc(OC)c1OC | 42.1%
11 | O=C(NO)c1ccc(CNC(=O)[C@H]2Cc3c([nH]c4ccccc34)[C@H](c3ccc(Cl)cc3)N2)cc1 | 16.1%
12 | N#Cc1c(NC(=O)c2ccc(C(F)(F)F)c(Cl)c2)sc2c1CCC(=O)C2 | -34% (active)
13 | O=C(Cc1ccc2c(c1)CN(C1CCC(=O)NC1=O)C2=O)NCc1cccc2ccccc12 (stereo not drawn) | -3.71% (active)
